According to PubChem BioAssay (Tox21):
“And” between values parts separate entries of the source, which are not always exact repeats. Equal entries are not always repeated. Results filed as inconclusive are left out. A call without a number means that no potency is given here. Where a structure was tested more than once in an assay, its records may differ in their call. The source made the active and inactive calls. Unless noted, the call rests on the fitted dose curve; in most records, active means well fitted curve in the direction sought with a large enough effect in the repeat runs; inconclusive means weak or mixed curves; inactive means no such curve, though single readings can be large; an effect the other way counts as inactive or inconclusive.

Columns and labels:
[1] = qHTS assay to identify small molecule antagonists of the thyroid receptor (TR) signaling pathway - cell viability counter screen (AID 743064); further: nearly all actives have a fitted effect of over 50% in size; further: potency means the concentration at half of the fitted maximal effect
Outline: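 CellTiter-Fluor readout, 30 min at 37 °C/5% CO2, following 23.5 h incubation of GH3.TRE-Luc cells with test compound and 1 nM T3 (final).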

[2] = qHTS assay to identify small molecule antagonists of the thyroid receptor (TR) signaling pathway (AID 743065); further: nearly all actives have a fitted effect of over 55% in size; further: potency means the concentration at half of the fitted maximal effect
Outline: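 GH3.TRE-Luc rat pituitary cells (two TREs driving luciferase) were dosed with compound, then stimulated with 1 nM T3 (final) for 23.5 h at 37 C. ONE-Glo luminescence was the read-out, with CellTiter-Fluor fluorescence as the cytotoxicity counter-screen.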

[3] = tested on: thyroid hormone receptor (rat, GH3 cells); test: qHTS assay to identify small molecule agonists of the thyroid receptor (TR) signaling pathway (AID 743066; calls by dose curve)
[4] = qHTS assay to identify small molecule antagonists of the estrogen receptor alpha (ER-alpha) signaling pathway - cell viability counter screen (AID 743074; calls by dose curve;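 further: HEK293 cells carrying ER-alpha-UAS-bla reporter stimulated with 17beta-estradiol; nearly all actives have a fitted effect of over 45% in size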)
[5] = qHTS assay to identify small molecule antagonists of the estrogen receptor alpha (ER-alpha) signaling pathway using the BG1 cell line - cell viability counter screen (AID 743081);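 further: compound given together with 17beta-estradiol as the ER stimulus; nearly all actives have a fitted effect of over 45% in size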; further: potency means the concentration at half of the fitted maximal effect
[6] = target: Aromatase (Homo sapiens) (UniProt P11511); test: qHTS assay to identify aromatase inhibitors (AID 743083); further: nearly all actives have a fitted effect of over 55% in size; further: potency means the concentration at half of the fitted maximal effect
[7] = qHTS assay to identify aromatase inhibitors - cell viability counter screen (AID 743084);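 further: cells stimulated with testosterone during compound exposure; nearly all actives have a fitted effect of over 55% in size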; further: potency means the concentration at half of the fitted maximal effect
[8] = qHTS assay to identify small molecule that activate the aryl hydrocarbon receptor (AhR) signaling pathway - cell viability counter screen (AID 743086); further: nearly all actives have a fitted effect of over 45% in size; further: potency means the concentration at half of the fitted maximal effect
Outline: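 HepG2-AhR-luc (HG2L7.5c1) cells, 4000/well, treated 24 h at 37 C with compound; viability measured as CellTiter-Fluor fluorescence after 30 min in the same wells as the luciferase read.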

[9] = qHTS assay to identify small molecule antagonists of the peroxisome proliferator-activated receptor gamma (PPARg) signaling pathway - cell viability counter screen (AID 743194); settings: Potency: co-treated with 50 nM rosiglitazone; further: nearly all actives have a fitted effect of over 55% in size; further: potency means the concentration at half of the fitted maximal effect
Outline: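 Cytotoxicity counter screen in PPARg-bla HEK293H cells, same wells as reporter assay. Compounds plus 50 nM rosiglitazone (final) for 17 h at 37 C, then viability read by CellTiter-Glo luminescence.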

[10] = qHTS assay for small molecule agonists of the antioxidant response element (ARE) signaling pathway - cell viability counter screen (AID 743203; calls by dose curve; further: nearly all actives have a fitted effect of over 55% in size; further: potency means the concentration at half of the fitted maximal effect)
Outline: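 Luminescence read-out (CellTiter-Glo, 30 min at room temperature) measured cell viability in the same wells as the ARE beta-lactamase reporter. HepG2 ARE-bla cells were treated with compounds for 16 hrs at 37C/5% CO2.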

[11] = qHTS assay for small molecule activators of the heat shock response signaling pathway - cell viability counter screen (AID 743209); further: nearly all actives have a fitted effect of over 50% in size
Outline: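 HSE-bla HeLa; 1500 cells/well; overnight 37 C, 5% CO2; compound 5 h 37 C; LiveBLAzer B/G substrate 2.5 h RT; CellTiter-Glo 30 min RT; luminescence.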

[12] = qHTS assay for small molecule activators of the heat shock response signaling pathway (AID 743210; active means well fitted activation curve with a large enough effect in the signal ratio in the repeat runs, with a control signal flat, not every such curve was filed as active; the % refers to the signal ratio;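 further: HeLa cells with beta-lactamase reporter driven by heat shock elements; series mostly up to about 63 µM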)
Outline: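 Beta-lactamase reporter read-out: FRET substrate fluorescence after 2.5 h at RT, following 5 h compound treatment at 37 C of HeLa cells carrying HSE-driven bla reporter; quantitative HTS format.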

[13] = target: Peroxisome proliferator-activated receptor gamma (Homo sapiens) (UniProt P37231); test: qHTS assay to identify small molecule agonists of the peroxisome proliferator-activated receptor gamma (PPARg) signaling pathway (AID 743094; active means well fitted activation curve with a large enough effect in the signal ratio in the repeat runs, not every such curve was filed as active; the % refers to the signal ratio)
Outline: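 HEK293H PPARg-bla cells, 5 h settle at 37C/5% CO2; compound (DMSO) 17 h, 37C; B/G FRET substrate 1 h RT; fluorescence intensity read-out. qHTS format.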

[14] = target: Aryl hydrocarbon receptor (Homo sapiens) (UniProt P35869); test: qHTS assay to identify small molecule that activate the aryl hydrocarbon receptor (AhR) signaling pathway (AID 743085);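 further: HG2L7.5c1 human HepG2 liver cells with stably integrated DRE-driven firefly reporter; series mostly up to about 70 µM; nearly all actives have a fitted effect of over 15% in size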
Outline: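 Stably transfected human liver carcinoma cells (HG2L7.5c1; 20 DRE-firefly luciferase) were incubated 5 h, dosed, and kept 24 h at 37C. Agonism was scored from increased luciferase luminescence.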

[15] = target: Estrogen receptor (Homo sapiens) (UniProt P03372); test: qHTS assay to identify small molecule agonists of the estrogen receptor alpha (ER-alpha) signaling pathway (AID 743075; calls by dose curve;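 further: HEK293 GripTite cells with ER-alpha and UAS-driven beta-lactamase reporter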)
[16] = target: Estrogen receptor (Homo sapiens) (UniProt P03372); test: qHTS assay to identify small molecule agonists of the estrogen receptor alpha (ER-alpha) signaling pathway using the BG1 cell line (AID 743079); further: nearly all actives have a fitted effect of over 20% in size
[17] = qHTS assay to identify small molecule antagonists of the estrogen receptor alpha (ER-alpha) signaling pathway using the BG1 cell line (AID 743080; calls by dose curve;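 further: BG1 cells stimulated with 17beta-estradiol alongside compound; series mostly up to about 70 µM; nearly all actives have a fitted effect of over 25% in size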)
Outline: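 Endogenous full-length ER-alpha in BG1-Luc-4E2 cells drives a stably integrated 4×ERE luciferase gene; compounds were tested against 17beta-estradiol over 21.5 h, with luminescence and multiplexed viability fluorescence recorded.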

[18] = target: Peroxisome proliferator-activated receptor gamma (Homo sapiens) (UniProt P37231); test: qHTS assay to identify small molecule antagonists of the peroxisome proliferator-activated receptor gamma (PPARg) signaling pathway (AID 743191; calls by dose curve; further: nearly all actives have a fitted effect of over 30% in size; further: potency means the concentration at half of the fitted maximal effect)
Outline: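 GeneBLAzer PPARg UAS-bla HEK293H cells, 5 h post-plating, exposed to compounds 17 h at 37C. LiveBLAzer B/G FRET substrate added for 1 h at room temperature; beta-lactamase reporter read by fluorescence intensity.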

[19] = target: Estrogen receptor (Homo sapiens) (UniProt P03372); test: qHTS assay to identify small molecule antagonists of the estrogen receptor alpha (ER-alpha) signaling pathway (AID 743069; active means well fitted curve in the direction sought with a large enough effect in the signal ratio in the repeat runs, not every such curve was filed as active; the % refers to the signal ratio; further: potency means the concentration at half of the fitted maximal effect)
Outline: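 Beta-lactamase FRET fluorescence is read after 2 hr at room temperature with LiveBLAzer B/G substrate. Before that, ER-alpha-bla HEK293 cells sit 4 hr after plating, then receive compound plus 17beta-estradiol and incubate 18 hr at 37C.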

[20] = qHTS assay for small molecule agonists of the antioxidant response element (ARE) signaling pathway (AID 743202; active means well fitted activation curve with a large enough effect in the signal ratio in the repeat runs, not every such curve was filed as active; the % refers to the signal ratio)
Outline: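 HepG2 ARE-bla reporter line, 2,000 cells/well; 5 h preincubation 37 C/5% CO2; compound (DMSO) 16 h 37 C; B/G FRET substrate 2 h RT; fluorescence intensity.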

Sequence of Estrogen receptor (Homo sapiens) (P03372 whole entry, looked up): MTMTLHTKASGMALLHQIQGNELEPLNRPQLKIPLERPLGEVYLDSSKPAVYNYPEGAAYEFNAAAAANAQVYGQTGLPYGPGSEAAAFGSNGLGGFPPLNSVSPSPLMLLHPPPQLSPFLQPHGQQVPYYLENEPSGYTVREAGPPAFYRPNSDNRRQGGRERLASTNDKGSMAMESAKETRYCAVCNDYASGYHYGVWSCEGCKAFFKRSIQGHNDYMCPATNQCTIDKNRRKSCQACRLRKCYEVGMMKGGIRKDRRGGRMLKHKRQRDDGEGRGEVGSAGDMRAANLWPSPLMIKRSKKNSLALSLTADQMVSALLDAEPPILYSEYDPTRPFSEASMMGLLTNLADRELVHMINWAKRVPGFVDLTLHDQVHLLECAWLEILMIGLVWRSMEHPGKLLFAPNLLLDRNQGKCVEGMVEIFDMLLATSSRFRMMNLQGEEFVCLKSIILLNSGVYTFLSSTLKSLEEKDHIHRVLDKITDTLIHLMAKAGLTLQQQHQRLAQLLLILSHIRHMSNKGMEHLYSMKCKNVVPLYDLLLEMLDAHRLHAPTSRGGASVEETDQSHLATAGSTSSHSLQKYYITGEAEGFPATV
Sequence of Aromatase (Homo sapiens) (P11511 whole entry, looked up): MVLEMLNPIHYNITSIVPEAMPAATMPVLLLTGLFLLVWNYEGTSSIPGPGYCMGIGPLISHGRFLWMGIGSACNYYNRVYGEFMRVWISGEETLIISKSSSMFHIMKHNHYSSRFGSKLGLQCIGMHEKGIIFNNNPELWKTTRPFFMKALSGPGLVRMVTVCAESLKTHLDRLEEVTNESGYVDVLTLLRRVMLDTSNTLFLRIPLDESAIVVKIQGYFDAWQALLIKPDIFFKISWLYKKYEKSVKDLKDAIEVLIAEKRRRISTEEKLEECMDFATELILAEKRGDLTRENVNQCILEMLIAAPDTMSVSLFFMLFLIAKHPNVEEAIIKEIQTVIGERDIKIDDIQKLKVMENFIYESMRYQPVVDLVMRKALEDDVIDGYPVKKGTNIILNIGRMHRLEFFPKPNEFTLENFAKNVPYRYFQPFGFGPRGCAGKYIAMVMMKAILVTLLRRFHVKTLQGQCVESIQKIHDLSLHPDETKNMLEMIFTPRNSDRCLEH
Sequence of Aryl hydrocarbon receptor (Homo sapiens) (P35869 whole entry, looked up): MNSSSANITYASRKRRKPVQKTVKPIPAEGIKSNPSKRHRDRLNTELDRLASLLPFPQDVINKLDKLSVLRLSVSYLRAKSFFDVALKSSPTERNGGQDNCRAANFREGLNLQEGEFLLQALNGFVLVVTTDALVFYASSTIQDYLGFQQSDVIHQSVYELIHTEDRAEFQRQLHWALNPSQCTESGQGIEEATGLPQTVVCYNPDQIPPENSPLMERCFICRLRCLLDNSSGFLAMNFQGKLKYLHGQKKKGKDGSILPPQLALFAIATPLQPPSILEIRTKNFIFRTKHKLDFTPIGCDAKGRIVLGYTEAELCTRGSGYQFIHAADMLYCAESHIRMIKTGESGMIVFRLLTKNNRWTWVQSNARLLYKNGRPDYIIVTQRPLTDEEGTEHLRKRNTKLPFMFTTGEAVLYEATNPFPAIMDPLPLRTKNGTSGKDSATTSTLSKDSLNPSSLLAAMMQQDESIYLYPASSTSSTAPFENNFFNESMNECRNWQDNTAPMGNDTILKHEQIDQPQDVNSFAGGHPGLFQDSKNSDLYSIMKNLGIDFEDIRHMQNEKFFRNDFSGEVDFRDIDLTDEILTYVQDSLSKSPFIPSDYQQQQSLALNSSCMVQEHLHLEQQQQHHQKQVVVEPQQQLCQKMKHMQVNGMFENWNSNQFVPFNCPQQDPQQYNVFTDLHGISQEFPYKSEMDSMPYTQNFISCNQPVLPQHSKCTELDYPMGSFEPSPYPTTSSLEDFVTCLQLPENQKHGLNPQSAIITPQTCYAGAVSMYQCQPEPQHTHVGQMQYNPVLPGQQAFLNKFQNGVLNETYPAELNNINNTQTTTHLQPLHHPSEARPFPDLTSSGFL
Sequence of Peroxisome proliferator-activated receptor gamma (Homo sapiens) (P37231 whole entry, looked up): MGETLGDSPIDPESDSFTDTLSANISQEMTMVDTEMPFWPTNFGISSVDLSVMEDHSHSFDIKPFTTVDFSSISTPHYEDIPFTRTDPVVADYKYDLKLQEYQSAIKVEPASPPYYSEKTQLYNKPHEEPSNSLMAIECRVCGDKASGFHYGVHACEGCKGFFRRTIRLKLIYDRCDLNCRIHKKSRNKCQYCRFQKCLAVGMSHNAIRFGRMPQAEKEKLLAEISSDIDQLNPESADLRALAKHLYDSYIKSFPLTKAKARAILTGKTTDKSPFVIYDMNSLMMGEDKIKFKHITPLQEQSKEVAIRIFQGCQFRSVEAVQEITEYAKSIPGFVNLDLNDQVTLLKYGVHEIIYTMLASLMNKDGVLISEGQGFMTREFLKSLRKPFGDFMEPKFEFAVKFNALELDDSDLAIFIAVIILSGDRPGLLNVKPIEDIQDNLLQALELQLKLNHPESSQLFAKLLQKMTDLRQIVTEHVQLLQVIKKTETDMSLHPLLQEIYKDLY

Structure (SMILES)	Potency [1]	Potency [2]	Potency [3]	Potency [4]	Potency [5]	Potency [6]	Potency [7]	Potency [8]	Potency [9]	Potency [10]	Potency [11]	Potency [12]	Potency [13]	Potency [14]	Potency [15]	Potency [16]	Potency [17]	Potency [18]	Potency [19]	Potency [20]
CCCCCCCCP(=O)(O)O	inactive	inactive	inactive	inactive	inactive	inactive	inactive	inactive	inactive	inactive	inactive	inactive								
C=CCc1ccc(OC(=O)Cc2ccccc2)c(OC)c1	inactive	inactive	inactive	inactive	inactive	inactive	inactive	inactive	inactive	inactive	inactive	inactive	inactive							
O=[N+]([O-])/C=C/c1ccccc1	13.9 µM (active) and 9.69 µM (active)	12.4 µM (active) and 7.7 µM (active)	inactive	inactive	inactive	27.8 µM (active)	31.1 µM (active) and 54.5 µM (active)	inactive	31.4 µM (active) and 24.5 µM (active)	22 µM (active) and 15.4 µM (active)	inactive									
O=C(O)COc1cc(Cl)c(Cl)cc1Cl	inactive	54.5 µM (active)	inactive		inactive	inactive	inactive	inactive	inactive	inactive	inactive	inactive	inactive	inactive						
COc1cc(C[C@@H](C)N)c(OC)cc1Br	62.8 µM (active)	56 µM (active)	inactive		inactive		inactive		inactive	inactive	inactive	inactive		inactive	inactive	inactive	inactive	inactive		
CN1C[C@H](C(=O)N[C@]2(C)O[C@@]3(O)[C@@H]4CCCN4C(=O)[C@H](Cc4ccccc4)N3C2=O)C=C2c3cccc4[nH]cc(c34)C[C@H]21	inactive		inactive	inactive	16.8 µM (active) and 27.4 µM (active)	inactive	inactive	21.8 µM (active) and inactive	inactive	inactive	inactive		inactive		inactive	inactive		43.8 µM (active) and inactive	61.9 µM [cytotoxic] (active) and inactive	
CCC1(C2=NCCN2)Cc2ccccc2O1 (stereo not given)	inactive		inactive	inactive	inactive	inactive	inactive	inactive	inactive	inactive	inactive	inactive	inactive	inactive	inactive	inactive	inactive	inactive		inactive
CC1(C)[C@H](C(=O)O[C@H](C#N)c2cccc(Oc3ccccc3)c2)[C@@H]1C=C(Br)Br	inactive	inactive	inactive		inactive	inactive	inactive	inactive	inactive	inactive	inactive			inactive						
CN(C)C(=O)Nc1cccc(OC(=O)NC(C)(C)C)c1	inactive		inactive	inactive	inactive	inactive	inactive	inactive		inactive	inactive	inactive	inactive	inactive	inactive	inactive	inactive			
CC(C)[C@@H](C(=O)O[C@@H](C#N)c1cccc(Oc2ccccc2)c1)c1ccc(Cl)cc1	inactive		inactive		inactive	inactive	inactive	inactive	inactive	inactive	inactive		inactive	inactive				inactive		inactive
O=C1CC[C@@]2(O)[C@H]3Cc4ccc(O)c5c4[C@@]2(CCN3CC2CC2)[C@H]1O5	inactive	inactive	inactive	inactive	inactive	inactive	inactive	inactive	inactive	inactive	inactive	inactive		inactive						
O=C(O)c1cc(I)cc(I)c1I	inactive		inactive	inactive	inactive	inactive	inactive	inactive	inactive	inactive	inactive	inactive		inactive	inactive	inactive			inactive	
CC(C)CCCCCCCOC(=O)c1ccccc1C(=O)OCCCCCCCC(C)C	inactive	inactive		inactive	inactive	inactive	inactive	inactive		inactive	inactive	inactive	inactive	inactive				inactive		
COc1ccccc1N1CCNCC1	inactive	inactive	inactive	inactive	inactive	inactive	inactive	inactive	inactive	inactive	inactive	inactive	inactive					inactive		
